{
  "source": "PubChem BioAssay AID493054",
  "about": "(Broad Institute, 2011)",
  "note": "Measured potencies and affinities stand elsewhere. Activity calls are given as the source filed them.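 The calls were made as follows: active = viability loss with fitted half-maximal dose at most ten times the highest valid dose tested; inconclusive = flat viability loss between 30 and 70%, or poor curve fit; inactive = the rest, including flat curves or rising signal.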",
  "data": [
    {"assay": "BJeH cell viability loss – BJeH cells, dry powder, counter-screen for Ras selective lethality project, dose response (AID 493054)", "conditions": "BJeH fibroblasts viability, Alamar Blue fluorescence, 48 h; series mostly up to 45 µM", "values": [
      {"smiles": "O=C(c1[nH]ncc1[N+](=O)[O-])N1CCN(C(c2ccccc2)c2ccccc2)CC1", "outcome": "inactive"},
      {"smiles": "COCC(=O)N(c1ccc(OC)c(Cl)c1)C(C(=O)NCCc1ccccc1)c1cccs1", "note": "(centres undefined)", "outcome": "inactive"},
      {"smiles": "COc1ccc(N(C(=O)CO)C(C(=O)NCCc2ccccc2)c2cccs2)cc1Cl", "note": "(centres undefined)", "outcome": "inactive"},
      {"smiles": "CCC(=O)N(c1ccc(OC)c(Cl)c1)C(C(=O)NCCc1ccccc1)c1cccs1", "note": "(centres undefined)", "outcome": "inactive"}
    ]}
  ]
}
